Assay results from the supplement of paper PMC8728848.
The entries come from a sample that favours the strongest signals as a whole.

Assays:
Test in all cases: glycan array binding signal (z-score within array); higher = stronger binding
Details in all cases: glycan notation: IUPAC condensed, linker removed
Fuc(a1-2)Gal = biological target: Fuc(a1-2)Gal
How it was run: (§1)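 Glycan array data were curated from 3228 arrays in the Consortium for Functional Glycomics database and kept only where the protein sequence was available. Glycan names were converted to IUPAC-condensed notation, and columns mapping to the same glycan were averaged. The binding signal is a within-array Z-score, averaged across arrays of the same protein sequence at different concentrations or buffers and across linkers. Negative Z-scores can be read as non-binding.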

[1] = biological target: Fuc(a1-2)Gal(b1-3)GlcNAc(b1-2)Man(a1-3)[Fuc(a1-2)Gal(b1-3)GlcNAc(b1-2)Man(a1-6)]Man(b1-4)GlcNAc(b1-4)GlcNAc
How it was run: as §1

[2] = biological target: Fuc(a1-2)Gal(b1-3)GlcNAc(b1-3)[Gal(b1-4)GlcNAc(b1-6)]Gal(b1-4)Glc
How it was run: as §1

[3] = biological target: Fuc(a1-2)Gal(b1-3)[Fuc(a1-4)]GlcNAc(b1-3)[Gal(b1-4)GlcNAc(b1-6)]Gal(b1-4)Glc
How it was run: as §1

[4] = biological target: Fuc(a1-2)Gal6S(b1-3)GlcNAc6S
How it was run: as §1

[5] = biological target: Fuc(a1-2)[Gal(a1-3)]Gal(b1-4)GlcNAc
How it was run: as §1

[6] = biological target: Fuc(a1-2)[GalNAc(a1-3)]Gal(b1-3)GlcNAc(b1-2)Man(a1-3)[Fuc(a1-2)[GalNAc(a1-3)]Gal(b1-3)GlcNAc(b1-2)Man(a1-6)]Man(b1-4)GlcNAc(b1-4)GlcNAc
How it was run: as §1

[7] = biological target: Fuc(a1-2)[GalNAc(a1-3)]Gal(b1-3)GlcNAc(b1-3)GalNAc
How it was run: as §1

[8] = biological target: Fuc(a1-2)[GalNAc(a1-3)]Gal(b1-4)[Fuc(a1-3)]GlcNAc(b1-3)GalNAc
How it was run: as §1

[9] = biological target: Fuc(a1-3)[Gal(b1-4)]GlcNAc(b1-6)GalNAc
How it was run: as §1

[10] = biological target: Gal(a1-3)Gal(b1-3)[Fuc(a1-4)]GlcNAc(b1-2)Man(a1-3)[Gal(a1-3)Gal(b1-3)[Fuc(a1-4)]GlcNAc(b1-2)Man(a1-6)]Man(b1-4)GlcNAc(b1-4)GlcNAc
How it was run: as §1

Gal(a1-3)Gal(b1-4)GlcNAc = biological target: Gal(a1-3)Gal(b1-4)GlcNAc
How it was run: as §1

[11] = biological target: Gal(a1-3)Gal(b1-4)[Fuc(a1-3)]GlcNAc
How it was run: as §1

Gal(a1-3)GalNAc = biological target: Gal(a1-3)GalNAc
How it was run: as §1

[12] = biological target: Gal(a1-4)Gal(b1-3)GlcNAc(b1-2)Man(a1-3)[Gal(a1-4)Gal(b1-3)GlcNAc(b1-2)Man(a1-6)]Man(b1-4)GlcNAc(b1-4)GlcNAc
How it was run: as §1

[13] = biological target: Gal(b1-3)GalNAc(b1-4)Gal(b1-4)Glc
How it was run: as §1

[14] = biological target: Gal(b1-3)GlcNAc(b1-2)Man(a1-3)[Gal(b1-3)GlcNAc(b1-2)Man(a1-6)]Man(b1-4)GlcNAc(b1-4)GlcNAc
How it was run: as §1

[15] = biological target: Gal(b1-3)GlcNAc(b1-3)Gal(b1-4)Glc
How it was run: as §1

[16] = biological target: Gal(b1-3)GlcNAc(b1-3)Gal(b1-4)[Fuc(a1-3)]GlcNAc(b1-6)[Gal(b1-3)GlcNAc(b1-3)]Gal(b1-4)Glc
How it was run: as §1

[17] = biological target: Gal(b1-3)[Neu5Ac(a2-6)]GalNAc
How it was run: as §1

[18] = biological target: Gal(b1-3)[Neu5Ac(a2-6)]GlcNAc(b1-4)Gal(b1-4)Glc
How it was run: as §1

[19] = biological target: Gal(b1-4)GlcNAc(b1-2)Man(a1-3)[Gal(b1-4)GlcNAc(b1-2)Man(a1-6)][GlcNAc(b1-4)]Man(b1-4)GlcNAc(b1-4)[Fuc(a1-6)]GlcNAc
How it was run: as §1

[20] = biological target: Gal(b1-4)GlcNAc(b1-3)Gal(b1-4)GlcNAc(b1-3)Gal(b1-4)GlcNAc(b1-2)Man(a1-3)[Gal(b1-4)GlcNAc(b1-3)Gal(b1-4)GlcNAc(b1-3)Gal(b1-4)GlcNAc(b1-2)Man(a1-6)]Man(b1-4)GlcNAc(b1-4)GlcNAc
How it was run: as §1

[21] = biological target: Gal(b1-4)GlcNAc(b1-3)Gal(b1-4)GlcNAc(b1-3)Gal(b1-4)GlcNAc(b1-3)Gal(b1-4)GlcNAc(b1-2)Man(a1-3)[Gal(b1-4)GlcNAc(b1-3)Gal(b1-4)GlcNAc(b1-3)Gal(b1-4)GlcNAc(b1-3)Gal(b1-4)GlcNAc(b1-2)Man(a1-6)]Man(b1-4)GlcNAc(b1-4)GlcNAc
How it was run: as §1

[22] = biological target: Gal(b1-4)GlcNAc(b1-3)Gal(b1-4)GlcNAc(b1-3)Gal(b1-4)GlcNAc(b1-3)Gal(b1-4)GlcNAc(b1-2)[Gal(b1-4)GlcNAc(b1-3)Gal(b1-4)GlcNAc(b1-3)Gal(b1-4)GlcNAc(b1-3)Gal(b1-4)GlcNAc(b1-6)]Man(a1-6)[Gal(b1-4)GlcNAc(b1-3)Gal(b1-4)GlcNAc(b1-3)Gal(b1-4)GlcNAc(b1-3)Gal(b1-4)GlcNAc(b1-2)Man(a1-3)]Man(b1-4)GlcNAc(b1-4)[Fuc(a1-6)]GlcNAc
How it was run: as §1

[23] = biological target: Gal(b1-4)GlcNAc(b1-3)Gal(b1-4)GlcNAc(b1-3)Gal(b1-4)GlcNAc(b1-3)Gal(b1-4)GlcNAc(b1-3)Gal(b1-4)GlcNAc(b1-2)[Gal(b1-4)GlcNAc(b1-3)Gal(b1-4)GlcNAc(b1-3)Gal(b1-4)GlcNAc(b1-3)Gal(b1-4)GlcNAc(b1-3)Gal(b1-4)GlcNAc(b1-6)]Man(a1-6)[Gal(b1-4)GlcNAc(b1-3)Gal(b1-4)GlcNAc(b1-3)Gal(b1-4)GlcNAc(b1-3)Gal(b1-4)GlcNAc(b1-3)Gal(b1-4)GlcNAc(b1-2)Man(a1-3)]Man(b1-4)GlcNAc(b1-4)[Fuc(a1-6)]GlcNAc
How it was run: as §1

[24] = biological target: Gal(b1-4)GlcNAc(b1-3)[Fuc(a1-3)GlcNAc(b1-6)]Gal(b1-4)Glc
How it was run: as §1

B1: Sp8391B-bot-388-20-388 (Bacteroides ovatus) (protein)
chain: GCQNNDENEQHYDNKLFISASNFTKEILFKAGDTNVETGLSVAIAKPEEHDIKVTMSPAPELLSTYKLAYYDETAVLLSEEHYSMPETSTTIKSGSIVSPELPIEFINTGELDIKTTYVLPVTIKSVEGIGVLQSAKTYYYVFRGASLINVVCNISRNRAYPDFKNDSKFNNLTENTMEILFKANSFPNTLNTLMGIESNYLLRIGDATIPNNQLQVATSVNNCTSADLQLESGKWYHVAVAFNKGNVKVYINGVEKLSGSTGKSSVSLGAKHTNEEDGSRCFWVGYSYKDDRYFDGVVSEVRIWNRALTAEEIQATNHFYTIEPESEGLIAYWKFDEGSGTVAKDYSVSGYDLTIEKEPKWESVSLPQ
Fuc(a1-2)Gal
  glycan array binding signal (z-score): -0.522
[1]
  glycan array binding signal (z-score): 2.69
[2]
  glycan array binding signal (z-score): -0.322
[3]
  glycan array binding signal (z-score): 1.29
[4]
  glycan array binding signal (z-score): -0.154
[5]
  glycan array binding signal (z-score): -0.199
[6]
  glycan array binding signal (z-score): 0.439
[7]
  glycan array binding signal (z-score): -0.474
[8]
  glycan array binding signal (z-score): -0.673
[9]
  glycan array binding signal (z-score): 4.03
[10]
  glycan array binding signal (z-score): 8.13
Gal(a1-3)Gal(b1-4)GlcNAc
  glycan array binding signal (z-score): -0.489
[11]
  glycan array binding signal (z-score): -0.616
Gal(a1-3)GalNAc
  glycan array binding signal (z-score): -0.069
[12]
  glycan array binding signal (z-score): 2.6
[13]
  glycan array binding signal (z-score): 0.437
[14]
  glycan array binding signal (z-score): 3.77
[15]
  glycan array binding signal (z-score): 0.105
[16]
  glycan array binding signal (z-score): 12.8
[17]
  glycan array binding signal (z-score): -0.208
[18]
  glycan array binding signal (z-score): -0.044
[19]
  glycan array binding signal (z-score): -0.897
[20]
  glycan array binding signal (z-score): 2.45
[21]
  glycan array binding signal (z-score): 2.49
[22]
  glycan array binding signal (z-score): -0.629
[23]
  glycan array binding signal (z-score): -0.112
[24]
  glycan array binding signal (z-score): 0.415
